From PubChem BioAssay (Tox21)
Where “and” joins values, the source holds several entries; their conditions need not be identical. Identical values can stand only once. Results filed as inconclusive are left out. The source holds several records for some structures; these can differ, active in one and inactive in another. Calls of active or inactive are those of the source. Unless noted, calls follow the shape of the dose curve; as a rule, active = well fitted curve in the direction sought with a large enough effect in the repeat runs; inconclusive = weak or mixed curves; inactive = no such curve, though single readings can be large; an effect the other way counts as inactive or inconclusive.

Columns and labels:
[1] = qHTS assay to identify small molecule antagonists of the estrogen related receptor (ERR) signaling pathway - cell viability counter screen (AID 1224818);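 also: series mostly up to about 46 µM; viability measured after 17.5 h of compound exposure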
How it was run: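 In the same ERR cell assay, compound-treated wells (17.5 h, 37 C) were multiplexed with a fluorogenic viability reagent, CellTiter-Fluor, read after 30 min to flag cytotoxic substances.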

[2] = qHTS assay to identify small molecule antagonists of the estrogen related receptor (ERR) signaling pathway (AID 1224819;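 also: luminescence from an ERR-driven luciferase reporter measured with One-Glo reagent; series mostly up to about 46 µM; nearly all actives have a fitted effect of over 50% in size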)
How it was run: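 qHTS in ERR cells, 2,000/well, 1536 format. Cpd (DMSO) added after 6 h settle, 18 h 37 C. One-Glo luminescence, 30 min RT.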

[3] = qHTS assay to identify small molecule agonists of the estrogen related receptor (ERR) signaling pathway (AID 1224820)
How it was run: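 Cells: ERR line from NTP, 2,000/well. Pre-incubation 6 h, 37 C/5% CO2. Compound (DMSO) pin transfer, 18 h 37 C. One-Glo, 30 min RT, luminescence.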

[4] = test system: estrogen-related receptor alpha (ERRalpha) with PGC-1alpha coactivator, human; assay: qHTS assay to identify small molecule antagonists of the estrogen related receptor signaling pathway with the pleiotropic PPARgamma coactivator (PGC) (AID 1224821; calls by dose curve;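 also: series mostly up to about 46 µM; lower luminescence signal means antagonism of PGC/ERR signalling; nearly all actives have a fitted effect of over 50% in size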)
How it was run: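 Luminescent read-out (One-Glo, 30 min at room temperature) following 18 h treatment of PGC/ERR cells at 37 C with compounds delivered in DMSO. Cells had settled 6 h at 37 C/5% CO2 before dosing.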

[5] = qHTS assay to identify small molecule antagonists of the estrogen related receptor signaling pathway with the pleiotropic PPARgamma coactivator (PGC) cell viability counter screen (AID 1224822; also: series mostly up to about 46 µM)
How it was run: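 Compounds in DMSO, with positive and negative controls, were applied to PGC/ERR cells (2,000/well) and left 17.5 h at 37 C before CellTiter-Fluor detection.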

[6] = qHTS assay to identify small molecule agonists of the estrogen related receptor signaling pathway with the pleiotropic PPARgamma coactivator (PGC) (AID 1224823)
How it was run: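 Steps: plate PGC/ERR cells at 2,000 cells/well; incubate 6 h, 37 C/5% CO2; pin-transfer compounds (DMSO); incubate 18 h, 37 C; add One-Glo; 30 min RT; read luminescence.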

[7] = qHTS assay to identify small molecule antagonists of the estrogen related receptor (ERR) signaling pathway from Tox21 library - cell viability counter screen (AID 1224834); also: nearly all actives have a fitted effect of over 30% in size; also: potency is read from the fitted curve at half-maximal effect
How it was run: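 CellTiter-Fluor fluorescence measured; ERR cells; 17.5 h compound incubation at 37 C; 30 min reagent step.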

[8] = qHTS assay to identify small molecule agonists of the constitutive androstane receptor (CAR) signaling pathway - cell viability counter screen (AID 1224836); also: nearly all actives have a fitted effect of over 45% in size; also: potency is read from the fitted curve at half-maximal effect; as to viability change, negative = cytotoxic: series mostly up to about 92 µM
How it was run: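 23 h treatment, 37 C, 5% CO2. Cell line: HepG2 stably expressing hCAR with a CYP2B6-2.2kb construct. Co-treatment: PK11195, 0.75 uM final. Read-out: CellTiter-Fluor fluorescence intensity.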

[9] = target: Nuclear receptor subfamily 1 group I member 3 (Homo sapiens) (UniProt Q14994); assay: qHTS assay to identify small molecule antagonists of the constitutive androstane receptor (CAR) signaling pathway (AID 1224838);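 also: HepG2 cells stably expressing hCAR with CYP2B6 luciferase reporter stimulated by CITCO; nearly all actives have a fitted effect of over 40% in size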; also: potency is read from the fitted curve at half-maximal effect
Sequence of Nuclear receptor subfamily 1 group I member 3 (Homo sapiens) (Q14994 whole entry, looked up): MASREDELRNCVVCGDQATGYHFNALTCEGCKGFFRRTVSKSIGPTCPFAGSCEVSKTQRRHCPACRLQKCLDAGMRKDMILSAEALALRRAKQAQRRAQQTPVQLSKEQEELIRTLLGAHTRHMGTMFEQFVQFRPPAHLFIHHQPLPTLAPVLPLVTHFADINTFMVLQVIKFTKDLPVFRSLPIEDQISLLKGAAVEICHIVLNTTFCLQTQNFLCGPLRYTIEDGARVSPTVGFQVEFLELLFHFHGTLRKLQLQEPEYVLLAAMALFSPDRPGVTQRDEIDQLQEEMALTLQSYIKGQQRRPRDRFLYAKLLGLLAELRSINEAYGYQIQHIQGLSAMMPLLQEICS
How it was run: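 Reporter luminescence was quantified after 24 h exposure of hCAR/CYP2B6-2.2kb double-stable HepG2 cells to compounds at 15 concentrations in the presence of 50 nM CITCO final.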

[10] = qHTS assay to identify small molecule antagonists of the estrogen related receptor signaling pathway with the pleiotropic PPARgamma coactivator (PGC) from Tox21 10K library - cell viability counter screen (AID 1224840; active = well fitted cell-killing curve with a large enough effect in the repeat runs, not every such curve was filed as active; also: nearly all actives have a fitted effect of over 40% in size; also: potency is read from the fitted curve at half-maximal effect)
How it was run: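 Here the PGC/ERR cells serve as a cytotoxicity control: they are exposed to compounds for 17.5 hours at 37 C, and live-cell signal is quantified using CellTiter-Fluor fluorescence.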

[11] = target: Thyrotropin receptor (Homo sapiens) (UniProt P16473); assay: qHTS assay to identify small molecule agonists of the thyroid stimulating hormone receptor (TSHR) signaling pathway (AID 1224843; calls by dose curve; also: nearly all actives have a fitted effect of over 45% in size; also: potency is read from the fitted curve at half-maximal effect)
Sequence of Thyrotropin receptor (Homo sapiens) (P16473 whole entry, looked up): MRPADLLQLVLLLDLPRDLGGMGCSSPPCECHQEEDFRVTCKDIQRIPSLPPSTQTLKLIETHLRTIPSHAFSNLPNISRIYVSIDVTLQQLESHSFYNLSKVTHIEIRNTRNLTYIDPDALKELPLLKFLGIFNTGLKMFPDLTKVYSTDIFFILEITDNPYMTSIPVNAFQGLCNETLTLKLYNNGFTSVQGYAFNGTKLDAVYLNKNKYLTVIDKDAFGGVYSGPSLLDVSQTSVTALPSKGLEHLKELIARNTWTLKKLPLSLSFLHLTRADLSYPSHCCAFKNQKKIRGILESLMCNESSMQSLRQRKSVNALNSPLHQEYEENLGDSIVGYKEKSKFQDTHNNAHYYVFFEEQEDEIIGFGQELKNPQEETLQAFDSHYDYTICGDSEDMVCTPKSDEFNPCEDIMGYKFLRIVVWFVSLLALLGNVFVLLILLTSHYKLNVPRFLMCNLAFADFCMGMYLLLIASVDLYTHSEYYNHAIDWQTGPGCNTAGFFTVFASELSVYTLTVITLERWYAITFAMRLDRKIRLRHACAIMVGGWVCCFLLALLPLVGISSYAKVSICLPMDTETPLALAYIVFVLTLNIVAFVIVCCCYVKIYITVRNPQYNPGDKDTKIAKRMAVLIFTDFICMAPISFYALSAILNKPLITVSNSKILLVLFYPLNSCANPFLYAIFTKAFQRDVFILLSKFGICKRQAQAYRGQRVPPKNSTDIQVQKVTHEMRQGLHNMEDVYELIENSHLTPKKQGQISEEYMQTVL
How it was run: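 Cell line HEK293 with TSHR; density 800/well. Exposure 30 min RT. Readout HTRF cAMP (cAMP-d2/anti-cAMP-cryptate), 1 h RT before reading.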

[12] = qHTS assay to identify small molecule agonists of the hypoxia (HIF-1) signaling pathway - cell viability counter screen (AID 1224844; calls by dose curve; also: nearly all actives have a fitted effect of over 50% in size; also: potency is read from the fitted curve at half-maximal effect)
How it was run: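 Multiplexed with the HRE beta-lactamase assay, this viability read used CellTiter-Glo luminescence (30 min, RT) on HRE-bla ME-180 cells treated 17 hrs with compounds in 0.5% dialyzed FBS medium.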

[13] = qHTS assay to identify small molecule agonists of H2AX (AID 1224845; active = well fitted activation curve with a large enough effect in the signal ratio in the repeat runs, not every such curve was filed as active; the % refers to the signal ratio; also: potency is read from the fitted curve at half-maximal effect)
How it was run: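 Wild-type CHO-K1 cells plated overnight, then exposed 3 hr at 37C to compounds at 15 concentrations (0.76% DMSO). Lysed, then HTRF anti-pH2AX(S139)-cryptate/anti-H2AX-d2 detection after 24 hr at room temperature; emissions 665 and 620 nm.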

[14] = qHTS assay to identify small molecule agonists of the retinoic acid receptor (RAR) signaling pathway (AID 1159553)
How it was run: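 Activation of retinol signaling was monitored via a RARE luciferase reporter in C3RL4 cells. After 6 hr compound treatment at 37 C, detection reagent was added for 30 min at room temperature before luminescence reading.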

[15] = target: Luciferin 4-monooxygenase (Photinus pyralis) (UniProt P08659); assay: qHTS assay to identify small molecule inhibitors of firefly luciferase (AID 1224835); also: nearly all actives have a fitted effect of over 25% in size; also: potency is read from the fitted curve at half-maximal effect; as to activity change, negative = inhibition: series mostly up to about 120 µM
Sequence of Luciferin 4-monooxygenase (Photinus pyralis) (P08659 whole entry, looked up): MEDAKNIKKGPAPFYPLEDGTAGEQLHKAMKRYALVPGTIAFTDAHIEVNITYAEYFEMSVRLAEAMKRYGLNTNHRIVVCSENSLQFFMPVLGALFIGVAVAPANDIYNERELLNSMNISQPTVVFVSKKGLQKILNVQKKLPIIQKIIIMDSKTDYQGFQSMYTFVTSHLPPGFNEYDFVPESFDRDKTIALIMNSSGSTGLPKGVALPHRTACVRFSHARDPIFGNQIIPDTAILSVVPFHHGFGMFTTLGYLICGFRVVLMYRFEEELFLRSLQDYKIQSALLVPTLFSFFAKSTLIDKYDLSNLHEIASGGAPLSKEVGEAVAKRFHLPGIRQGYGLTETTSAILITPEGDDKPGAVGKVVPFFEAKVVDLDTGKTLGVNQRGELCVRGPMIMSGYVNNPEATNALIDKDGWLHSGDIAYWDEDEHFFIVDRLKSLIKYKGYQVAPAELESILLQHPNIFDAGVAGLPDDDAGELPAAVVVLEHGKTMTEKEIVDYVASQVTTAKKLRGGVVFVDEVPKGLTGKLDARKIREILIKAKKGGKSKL
How it was run: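 Quantitative HTS format; KM concentrations of both substrates. Purified P. pyralis FLuc activity quantified from luminescence images.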

[16] = qHTS assay to identify small molecule antagonists of the constitutive androstane receptor (CAR) signaling pathway - cell viability counter screen (AID 1224837); also: nearly all actives have a fitted effect of over 45% in size; also: potency is read from the fitted curve at half-maximal effect; as to activity change, negative = cytotoxicity: series mostly up to about 92 µM
How it was run: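 Using CellTiter-Fluor, viability is scored in HepG2 cells stably carrying hCAR and a 2.2kb CYP2B6 reporter after 23 hr compound exposure across 15 concentrations, with CITCO present at 50 nM.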

[17] = qHTS assay to identify small molecule agonists of the estrogen related receptor signaling pathway with the pleiotropic PPARgamma coactivator (PGC) from Tox21 10K library (AID 1224842); also: nearly all actives have a fitted effect of over 15% in size
How it was run: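 PGC/ERR reporter cells (NTP line) were seeded 2,000 per well, rested 6 h at 37 C/5% CO2, then pin-dosed with compounds in DMSO for 18 h at 37 C; luciferase read by One-Glo luminescence after 30 min at room temperature.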

[18] = target: Nuclear receptor subfamily 1 group I member 3 (Homo sapiens) (UniProt Q14994); assay: qHTS assay to identify small molecule agonists of the constitutive androstane receptor (CAR) signaling pathway (AID 1224839); also: nearly all actives have a fitted effect of over 15% in size; also: potency is read from the fitted curve at half-maximal effect;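 as to activation: HepG2 cells stably carrying human CAR and a CYP2B6 luciferase reporter; series mostly up to about 92 µM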
How it was run: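 Compounds tested at 15 concentrations on HepG2 cells stably harbouring hCAR and CYP2B6-2.2kb reporter constructs, co-treated with PK11195 (0.75 uM final), 24 h at 37 C; luminescent reporter signal quantified.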

[19] = qHTS assay to identify small molecule antagonists of the estrogen related receptor signaling pathway with the pleiotropic PPARgamma coactivator (PGC) from Tox21 10K library (AID 1224841; call rule not given here; also: actives are mostly falling curves and most rising ones were filed inactive; nearly all actives have a fitted effect of over 50% in size; also: potency is read from the fitted curve at half-maximal effect; as to activity, negative = inhibition: series mostly up to about 92 µM)
How it was run: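 Each well held 2,000 PGC/ERR cells, pre-incubated six hours (37 C, 5% CO2). Test substances in DMSO were added by pin tool and left for 18 h at 37 C before luciferase detection by One-Glo.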

[20] = qHTS assay to identify small molecule antagonists of the retinoic acid receptor (RAR) signaling pathway (AID 1159552; also: nearly all actives have a fitted effect of over 50% in size; also: potency is read from the fitted curve at half-maximal effect)
How it was run: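 Test chemicals and DMSO controls were pin-transferred onto C3RL4 cells a day after seeding; retinol (1 uM final) followed at once. Luminescent reporter output was quantified after 6 hr of co-incubation and 30 min with detection reagent.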
% is scaled to controls: 0 for no effect and ±100 for the full control effect.

CC(C)OC(=O)c1cc(C(=O)OC(C)C)cc([N+](=O)[O-])c1
inactive: Potency [1] | Potency [2] | outcome [3] | outcome [4] | Potency [5] | outcome [6] | Potency [7] | Potency [8] | Potency [9] | Potency [10] | Potency [12] | Potency [13]
active: Potency [11] 22.2 µM

CN(Cc1cc(Br)cc(Br)c1N)C1CCCCC1
inactive: Potency [14] | Potency [7] | Potency [15] | Potency [8] | Potency [16] | Potency [10] | Potency [17]

C1CC(COCC2CO2)CCC1COCC1CO1 (stereo unspecified)
inactive: Potency [7] | Potency [15] | Potency [8] | Potency [16] | Potency [9] | Potency [18] | Potency [10] | Potency [17] | Potency [11] | Potency [13]

C=C(C)C(=O)OCCC[Si](Cl)(Cl)Cl
inactive: Potency [14] | Potency [7] | Potency [15] | Potency [8] | Potency [16] | Potency [9] | Potency [18] | Potency [10] | Potency [11] | Potency [12] | Potency [13]

CN(C)CCCN1c2ccccc2CCc2ccccc21
active: Potency [8] 30.6 µM | Potency [12] 38.9 µM
inactive: Potency [1] | Potency [5]

NC(=O)C(=O)N/N=C/c1ccc([N+](=O)[O-])o1
inactive: Potency [7] | Potency [15] | Potency [8] | Potency [16] | Potency [9] | Potency [10] | Potency [12]

CCOC(=O)[C@@](C)(N)Cc1ccc(O)c(O)c1
inactive: Potency [7] | Potency [15] | Potency [8] | Potency [16] | Potency [9] | Potency [18] | Potency [10] | Potency [19] | Potency [17] | Potency [11]

NC(=O)c1nc(-c2cccc(-c3cc(F)ccc3OCC(F)(F)C(F)(F)F)c2)n[nH]1
inactive: Potency [14] | Potency [15] | Potency [17] | Potency [11] | Potency [13]
active: Potency [8] 61.1 µM | Potency [19] 24.3 µM

[O]=[Zr]
active: Potency [15] 39.8 µM
inactive: Potency [14] | Potency [7] | Potency [8] | Potency [10] | Potency [19] | Potency [17] | Potency [13]

CCCCCCCCCCCCCC[n+]1ccccc1
inactive: Potency [15] | Potency [18] | Potency [17] | Potency [13]
active: Potency [7] 27.3 µM | Potency [8] 7.7 µM | Potency [16] 9.69 µM | Potency [9] 48.6 µM | Potency [10] 54.5 µM | Potency [12] 49 µM

C=CC(=C)CC/C=C(\C)CCC=C(C)C
inactive: viability change, negative = cytotoxic [7] 0.736% [at 19 µM] | activity change, negative = inhibition [15] 0.425% [at 23.6 µM] | viability change, negative = cytotoxic [8] 4.77% [at 19 µM] | activity change, negative = cytotoxicity [16] -2.25% [at 19 µM] | activity, negative = inhibition [9] 8.18% [at 19 µM] | activation [18] 4.39% [at 19 µM] | viability change, negative = cytotoxic [10] -0.28% [at 19 µM] | activity, negative = inhibition [19] 0% [at 19 µM] | activation [17] 0% [at 19 µM] | activation [11] -0.893% [at 19 µM] | activity change, negative = cytotoxicity [12] 1.43% [at 15.8 µM]

CNCC[C@H](Oc1cccc2ccccc12)c1cccs1
inactive: Potency [18] | Potency [17] | Potency [11] | Potency [13]
active: Potency [20] 23.7 µM | Potency [8] 21.1 µM | Potency [16] 26.6 µM | Potency [9] 29.8 µM | Potency [19] 33.5 µM

Cc1c(-c2ccc(O)cc2)n(Cc2ccc(OCCN3CCCCCC3)cc2)c2ccc(O)cc12
active: Potency [7] 29.8 µM

CC(=O)Nc1ccc(O)cc1
inactive: Potency [7] | Potency [15] | Potency [8] | Potency [16] | Potency [10]

CCCCCCC(C)Nc1ccc(Nc2ccccc2)cc1 (stereo unspecified)
inactive: Potency [14] | Potency [15] | Potency [8] | Potency [16] | Potency [10] | Potency [11]

C[C@@]12C(=O)OC(=O)[C@]1(C)C1CCC2O1
active: Potency [7] 6.68 µM | Potency [8] 1.68 µM | Potency [16] 1.33 µM | Potency [9] 0.668 µM
inactive: Potency [15] | Potency [18] | Potency [12]

C=C(c1ccc(C(=O)O)cc1)c1cc2c(cc1C)C(C)(C)CCC2(C)C
38.6 µM (active) and inactive: Potency [18]
inactive: Potency [15] | Potency [8] | Potency [16] | Potency [17]
61.1 µM (active) and inactive: Potency [10]
active: Potency [7] 54.5 µM | Potency [19] 21.7 µM | Potency [12] 15.5 µM and 16.9 µM | Potency [13] 89.8 µM

Brc1ccccc1-c1ccccc1
inactive: Potency [14] | Potency [1] | Potency [2] | outcome [3] | outcome [6] | Potency [7] | Potency [8] | Potency [16] | Potency [9] | Potency [18] | Potency [10] | Potency [17]

COc1ccccc1OCCNCC(O)COc1cccc2[nH]c3ccccc3c12 (stereo unspecified)
active: Potency [7] 23.7 µM
inactive: Potency [14] | outcome [3] | outcome [4] | outcome [6] | Potency [15] | Potency [9] | Potency [18] | Potency [17] | Potency [13]

c1cc(OCC2CO2)cc(OCC2CO2)c1 (stereo unspecified)
inactive: Potency [15] | Potency [8] | Potency [16] | Potency [18] | Potency [11]
active: Potency [7] 60.6 µM | Potency [10] 68 µM

CC(C)N=C(N)/N=C(\N)Nc1ccc(Cl)cc1
inactive: Potency [14] | Potency [15] | Potency [8] | Potency [16] | Potency [10] | Potency [17] | Potency [12] | Potency [13]

CC1CCCCN1CCCOC(=O)c1ccc(OC2CCCCC2)cc1 (stereo unspecified)
active: Potency [11] 26.6 µM
inactive: Potency [14] | Potency [15] | Potency [8] | Potency [16] | Potency [10] | Potency [17] | Potency [12] | Potency [13]

CCCCCCOc1cc(C)c(O)c(C)c1C
active: Potency [7] 61.9 µM | Potency [18] 49.2 µM | Potency [10] 55.1 µM
inactive: Potency [15] | Potency [8] | Potency [16] | Potency [9] | Potency [19] | Potency [17]

CC(CN(C)C)CN1c2ccccc2CCc2ccccc21 (stereo unspecified)
inactive: Potency [1] | Potency [5] | Potency [15] | Potency [8] | Potency [16] | Potency [10] | Potency [13]

Cc1oc(-c2ccccc2)nc1CCOc1ccc(C[C@H](Nc2ccccc2C(=O)c2ccccc2)C(=O)O)cc1
inactive: Potency [20] | Potency [17] | Potency [11]
